Experimental findings from PubChem BioAssay (Tox21) are described below.

Molecules are shown by their SMILES. Several values for one entry are separate records, joined by “and”; a condition that tells them apart may be missing. Identical values can stand only once. Results filed as inconclusive are left out. A structure can be active in one record and inactive in another. Activity calls are given as the source filed them. The call rests on the fitted dose curve; in most records, active means well fitted curve in the direction sought with a large enough effect in the repeat runs; inconclusive means weak or mixed curves; inactive means no such curve, though single readings can be large; an effect the other way counts as inactive or inconclusive.

Assay [1] can be described thus: A CellTox Green Cytotoxicity Assay to monitor cytotoxicity in HEK293 cells - 40 hour (AID 1224871). Further: nearly all actives have a fitted effect of over 45% in size. Further: potency means the concentration at half of the fitted maximal effect. Put shortly: (§1)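 Tox21 screen in HEK293: membrane-impermeant cyanine dye fluoresces on binding dead-cell DNA; compound pinned 5 h post-seeding, plates held at 37 C, signal read repeatedly through 40 h.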
Assay [2] in a line: qHTS RealTime-Glo MT Cell Viability Assay in HEK293 cells - 16 hour (AID 1224872). Further: top concentration of the series differs between compounds; nearly all actives have a fitted effect of over 50% in size. Put shortly:
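HEK293 cells seeded with NanoLuc/prosubstrate reagent, rested 5 h at 37 C, then dosed and kept at 37 C up to 40 h. Nonlytic real-time luminescence from viable cells read at 0, 8, 16, 24, 32 and 40 h.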
In general terms: In qHTS, concentration-response curves come from the screen itself.

Assay [3] is described as follows: qHTS RealTime-Glo MT Cell Viability Assay in HepG2 cells - 8 hour (AID 1224873). Further: nearly all actives have a fitted effect of over 55% in size. Put shortly: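 HepG2 cells (600/well) mixed with RealTime-Glo MT reagent, settled 5 h at 37 C/5% CO2 before compound addition. Nonlytic NanoLuc luminescence from viable-cell prosubstrate reduction read repeatedly during 40 h treatment at 37 C.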
Assay [4] can be described thus: qHTS RealTime-Glo MT Cell Viability Assay in HEK293 cells - 40 hour (AID 1224874). Further: nearly all actives have a fitted effect of over 50% in size. Further: potency means the concentration at half of the fitted maximal effect. The conditions noted are these: RealTime-Glo luminescence; max response: stronger effect = lower value. Put shortly:
(§2)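 HEK293 + NanoLuc + prosubstrate, 600 cells/well; 5 h, 37 C/5% CO2; compound 23 nL in DMSO by pintool; 37 C; luminescence read at 0, 8, 16, 24, 32 and 40 h time points.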

The nature of assay [5]: A CellTox Green Cytotoxicity Assay to monitor cytotoxicity in HEK293 cells - 24 hour (AID 1224875). Further: series mostly up to about 77 µM; nearly all actives have a fitted effect of over 45% in size. A digest of the protocol:
as §1

A short description of assay [6]: A CellTox Green Cytotoxicity Assay to monitor cytotoxicity in HepG2 cells - 16 hour (AID 1224876). Further: nearly all actives have a fitted effect of over 45% in size. Put shortly: (§3)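 Measurements at 0, 8, 16, 24, 32 and 40 h of treatment captured CellTox Green fluorescence in HepG2 cells that had been co-plated with reagent and preincubated 5 h at 37 C/5% CO2.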
Assay [7] can be described thus: qHTS RealTime-Glo MT Cell Viability Assay in HepG2 cells - 32 hour (AID 1224877). Further: nearly all actives have a fitted effect of over 55% in size. A digest of the protocol: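 HepG2 cells (600/well) were dispensed with RealTime-Glo reagents, incubated 5 h at 37 °C, then treated with compounds in DMSO for up to 40 h. Nonlytic NanoLuc luminescence reflecting viable cells was read at each stated time point.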
Assay [8] in a line: A CellTox Green Cytotoxicity Assay to monitor cytotoxicity in HepG2 cells - 24 hour (AID 1224878). Further: nearly all actives have a fitted effect of over 45% in size. Put shortly:
as §3

A short description of assay [9]: A CellTox Green Cytotoxicity Assay to monitor cytotoxicity in HepG2 cells - 40 hour (AID 1224879). Further: nearly all actives have a fitted effect of over 40% in size. Further: potency means the concentration at half of the fitted maximal effect. Put shortly: as §3
Assay [10] can be described thus: qHTS RealTime-Glo MT Cell Viability Assay in HEK293 cells - 0 hour (AID 1224880). Put shortly: as §2
On the % scale 0 is the no-effect control and ±100 the full control effect.

On to `O=C(/C=C/c1ccc(O)c(O)c1)O[C@@H](C(=O)O)[C@@H](OC(=O)/C=C/c1ccc(O)c(O)c1)C(=O)O`, for which the Potency entry in assay [1], in assay [2], in assay [3], in assay [5], in [6] and in assay [7] was “inactive” in each case. Further, the Potency result in [8], in [9] and in assay [10] was “inactive” in each case. In [4], the max response is 1.33% (inactive).

In the case of `O=C(O)c1ccc2cc(C(=O)O)ccc2c1`, the Potency entry in assay [1], in assay [2], in [3], in assay [5], in [6] and in [7] was “inactive” in each case. In addition, the Potency result in [8], in [9] and in assay [10] was “inactive” throughout. The max response in assay [4] is 7.36% (inactive).

As for `CN1CCN2c3ccccc3Cc3ccccc3C2C1` (configuration not stated), the Potency entry in assay [1], in assay [2], in [3], in assay [5], in assay [6] and in assay [7] was “inactive” throughout. Further, in [4], the max response was -5.98% (inactive).

As to `C#C[C@]1(O)CC[C@H]2[C@@H]3[C@H](C)CC4=C(CCC(=O)C4)[C@H]3CC[C@@]21C`, the Potency result in assay [1], in assay [2], in [3], in assay [5], in [6] and in assay [7] was “inactive” throughout. The Potency result in assay [8], in assay [9] and in assay [10] was “inactive” each time. Moreover, the max response in assay [4] is -25.5% (inactive).

As for `CNc1ccc([N+](=O)[O-])cc1`, the Potency entry in assay [1], in assay [2], in assay [3], in assay [5], in [6] and in assay [7] was “inactive” each time. Further, the Potency result in [8], in [9] and in assay [10] was “inactive” in each case. Besides, the max response in assay [4] was -13.4% (inactive).

As to `CN(C)Cc1cc(C(C)(C)C)c(O)c(C(C)(C)C)c1`, the Potency result in assay [1], in [2], in assay [3], in [5], in [6] and in assay [7] was “inactive” each time. The Potency entry in [8], in assay [9] and in [10] was “inactive” each time. The max response in [4] is -1.74% (inactive).

Consider `CCCCCCC1CCCC(=O)O1` (configuration not stated), for which the Potency result in assay [1], in [2], in assay [3], in assay [5], in assay [6] and in assay [7] was “inactive” each time. The Potency entry in assay [8], in [9] and in assay [10] was “inactive” in each case. The max response in [4] was 3.13% (inactive).

For the molecule `COc1cc(C)ccc1O`, the Potency entry in assay [1], in [2], in [3], in assay [5], in assay [6] and in [7] was “inactive” in each case. Further, the Potency result in [8], in assay [9] and in [10] was “inactive” in each case. The max response in assay [4] was 3.04% (inactive).

In the case of `CC(C)(C)C1CCC(=O)CC1`, the Potency entry in assay [1], in [2], in [3], in assay [5], in [6] and in [7] was “inactive” each time. The Potency result in assay [8], in assay [9] and in assay [10] was “inactive” throughout. Moreover, the max response in [4] is 0.275% (inactive).

With `O=S(=O)(O)c1ccc(Nc2nc(Nc3ccc(/C=C/c4ccc(Nc5nc(Nc6ccc(S(=O)(=O)O)cc6)nc(N(CCO)CCO)n5)cc4S(=O)(=O)O)c(S(=O)(=O)O)c3)nc(N(CCO)CCO)n2)cc1`, the Potency entry in assay [1], in [2], in assay [3], in assay [5], in assay [6] and in [7] was “inactive” throughout. The Potency result in [8], in assay [9] and in assay [10] was “inactive” each time. For the same molecule, the max response in assay [4] is -1.51% (inactive).

On to `O=C(O)c1cccc(C(F)(F)F)c1`, for which the Potency entry in [1], in [2], in [3], in assay [5], in assay [6] and in assay [7] was “inactive” throughout. Also, the Potency entry in [8], in [9] and in assay [10] was “inactive” in each case. The max response in assay [4] is -0.78% (inactive).

For the molecule `CC(=O)CC(=O)Nc1ccc(S(=O)(=O)O)cc1`, the Potency result in [1], in [2], in assay [3], in assay [5], in [6] and in assay [7] was “inactive” each time. Moreover, the Potency entry in assay [8], in assay [9] and in assay [10] was “inactive” in each case. Besides, the max response in [4] is 0.915% (inactive).

For the molecule `C=CC(C)(CCC=C(C)C)OC=O` (configuration not stated), the Potency entry in assay [1], in [2], in assay [3], in [5], in assay [6] and in assay [7] was “inactive” throughout. Moreover, the Potency entry in [8], in assay [9] and in assay [10] was “inactive” in each case. For the same molecule, the max response in [4] is 5.29% (inactive).

Turning to `CCCCCCCC`, the Potency result in assay [1], in assay [2], in [3], in assay [5], in assay [6] and in assay [7] was “inactive” throughout. Also, the Potency entry in assay [8], in assay [9] and in assay [10] was “inactive” each time. The max response in assay [4] is -2.45% (inactive).

For the molecule `O[C@@H]([C@H](O)[C@H](O)CBr)[C@H](O)CBr`, the Potency result in [1], in [2], in assay [3], in assay [5], in [6] and in [7] was “inactive” in each case. In addition, the Potency result in [8], in assay [9] and in assay [10] was “inactive” in each case. In addition, the max response in [4] is 2.46% (inactive).

For `Oc1c(I)cc(Cl)c2cccnc12`, the Potency in [1] was 12.3 µM (active) and inactive; in assay [4], 24.5 µM (active); in [9] it was 34.6 µM (active) and 5.35 µM (active). In addition, the Potency result in assay [2], in [3], in assay [5], in assay [6], in assay [7] and in assay [8] was “inactive” in each case. Further, in assay [10], the Potency result is “inactive”.

As to `NC[C@H]1O[C@H](O[C@H]2[C@H](O[C@@H]3O[C@H](CO)[C@@H](O)[C@H]3O)C(O)[C@H](N)C[C@@H]2N)[C@H](N)[C@@H](O)[C@@H]1O` (some centres not stated), the values for the cytotoxicity increase in assay [1], in [6] and in [9] were -12.4% [at 6.97 µM] (inactive), 11% [at 6.97 µM] (inactive) and 9.38% [at 6.97 µM] (inactive), respectively. Further, the activity change, negative = cytotoxicity in assay [2] was 3.13% [at 6.97 µM] (inactive); in [10], 10.7% [at 6.97 µM] (inactive). The viability change, negative = cytotoxic in [3] is 2.91% [at 6.97 µM] (inactive). Besides, the max response in [4] is 4.82% (inactive). In addition, in [5], the activity change was -9.09% [at 6.97 µM, stronger effect = higher value] (inactive). Further, the activity change, negative = cytotoxic in [7] is 0.467% [at 6.97 µM] (inactive). Besides, the cytotoxicity in assay [8] was 9.58% [at 6.97 µM] (inactive).

For `FC(F)(F)c1cccc(Cl)c1`, the Potency result in [1], in [2], in assay [3], in [5], in assay [6] and in [7] was “inactive” in each case. Further, the Potency entry in assay [8], in assay [9] and in assay [10] was “inactive” in each case. Besides, in assay [4], the max response is -5.72% (inactive).

For the molecule `OC[C@H]1O[C@H](O[C@H]2O[C@H](CO)[C@@H](O)[C@H](O)[C@H]2O)[C@H](O)[C@@H](O)[C@@H]1O`, the Potency entry in assay [1], in [2], in assay [3], in assay [5], in assay [6] and in assay [7] was “inactive” throughout. The Potency result in assay [8], in assay [9] and in [10] was “inactive” throughout. Moreover, in assay [4], the max response is 25.1% (inactive).

In the case of `CCN(CCN)c1cccc(C)c1`, the Potency result in [1], in [2], in [3], in [5], in assay [6] and in [7] was “inactive” in each case. In addition, the Potency entry in [8], in [9] and in assay [10] was “inactive” each time. Besides, the max response in assay [4] was -16.9% (inactive) and 1.24% (inactive).
